UCHL1 inh: inhibitors of human UCHL1 deubiquitinase; purified UCHL1, Ub-rhodamine cleavage fluorescence; inhibition, % at 20 µM; 47,000 tested, 0.2% active; AID 1645859
USP10 inh: inhibitors of human USP10 deubiquitinase | purified USP10, Ub-rhodamine fluorescence, 60 min | Q14694 | inhibition, % at 20 µM | 47,000 tested, 1.1% active
USP7 block: human USP7 deubiquitinase inhibition. Q93009. purified USP7, Ub-rhodamine cleavage fluorescence. inhibition, % at 20 µM. 47,000 tested, 0.3% active
Target sequence (Q93009 whole entry, looked up): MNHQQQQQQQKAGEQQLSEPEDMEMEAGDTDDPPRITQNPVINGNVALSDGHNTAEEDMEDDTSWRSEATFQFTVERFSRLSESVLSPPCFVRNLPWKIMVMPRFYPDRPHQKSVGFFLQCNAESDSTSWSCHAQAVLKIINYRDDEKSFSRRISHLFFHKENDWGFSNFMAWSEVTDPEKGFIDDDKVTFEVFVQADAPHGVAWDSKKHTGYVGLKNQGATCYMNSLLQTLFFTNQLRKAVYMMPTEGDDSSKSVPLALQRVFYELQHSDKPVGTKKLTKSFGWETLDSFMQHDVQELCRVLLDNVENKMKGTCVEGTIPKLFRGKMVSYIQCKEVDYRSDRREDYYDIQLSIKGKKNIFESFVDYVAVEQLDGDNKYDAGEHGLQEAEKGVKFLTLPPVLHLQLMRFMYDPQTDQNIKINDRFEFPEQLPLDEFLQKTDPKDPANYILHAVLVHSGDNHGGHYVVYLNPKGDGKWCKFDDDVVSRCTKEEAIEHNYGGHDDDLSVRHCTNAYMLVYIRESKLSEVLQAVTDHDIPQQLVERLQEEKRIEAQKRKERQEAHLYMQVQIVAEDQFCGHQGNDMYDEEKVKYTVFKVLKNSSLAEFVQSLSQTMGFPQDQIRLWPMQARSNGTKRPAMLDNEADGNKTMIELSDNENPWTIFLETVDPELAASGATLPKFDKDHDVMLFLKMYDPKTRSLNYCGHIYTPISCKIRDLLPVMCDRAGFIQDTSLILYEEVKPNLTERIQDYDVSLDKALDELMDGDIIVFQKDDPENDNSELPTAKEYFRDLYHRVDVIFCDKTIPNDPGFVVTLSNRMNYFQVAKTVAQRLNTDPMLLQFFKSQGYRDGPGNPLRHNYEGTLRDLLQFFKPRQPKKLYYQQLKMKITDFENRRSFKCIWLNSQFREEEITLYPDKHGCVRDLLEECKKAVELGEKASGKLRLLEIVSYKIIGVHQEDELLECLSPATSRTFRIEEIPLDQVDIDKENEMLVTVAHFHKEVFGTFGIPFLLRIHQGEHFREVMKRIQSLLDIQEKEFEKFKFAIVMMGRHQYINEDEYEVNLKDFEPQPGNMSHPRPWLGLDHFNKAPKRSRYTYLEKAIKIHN
USP8 block: blocks human USP8 ubiquitin-rhodamine cleavage; P40818; purified USP8, Ub-rhodamine cleavage fluorescence, 30 min; inhibition, % at 20 µM; 47,000 tested, 4.2% active; AID 1645853
Each line names hits and unclear results; the compound was inactive in the other large screens. Hits are enriched below; roughly 4.6% of the tested compounds scored in any of these assays. Cut-off read from the data, not from the text of the source: active = inhibition above about 30%; inactive = the rest.

COc1cn(-c2ccc(F)cc2)nc1C(=O)Nc1ccc(Cl)cc1Cl	USP8 block 48.8
O=C1CC(=O)Nc2cc(S(=O)(=O)NCc3ccc4c(c3)OCO4)ccc2N1	none
COc1c(C)cccc1C(=O)Nc1ccc(-c2nc3ccccc3[nH]2)cc1	none
O=C(c1[nH]nc2c1COc1ccccc1-2)N1CCN(c2ncccn2)CC1	none
O=C(COC(=O)c1cc2c(s1)CCC2)c1ccc2[nH]c(=O)[nH]c2c1	USP8 block 70.5
CCN1C(=O)Cc2cc(NS(=O)(=O)c3ccccc3F)ccc21	none
COc1ccccc1C1(c2nnc(-c3ccc(F)cc3)o2)CCOCC1	none
O=C(Nc1cccc(Cl)c1)N1CCC(c2cc(-c3ccco3)n[nH]2)CC1	USP8 block 79.6
O=C(COC(=O)c1n[nH]c2ccccc12)Nc1ccc2c(c1)CCC2	USP8 block 30
O=C(OCC(=O)c1cccs1)c1ccc(Cl)cc1	none
Cc1cn2nnc(C(=O)NCc3cc(F)ccc3F)c2c(=O)[nH]1	none
COc1ccc(N2CCN(C(=O)c3csc4c3CCC(C(C)(C)C)C4)CC2)cc1 (stereo not given)	USP8 block 70.4
CCc1ccc(C(CC(=O)Nc2ccc3c(c2)OCO3)NC(=O)C(F)(F)F)cc1 (stereo not given)	USP8 block 36.6
CCCCCn1c(SCC(=O)CC(=O)OCC)nc2cc(C(=O)NCc3ccco3)ccc2c1=O	USP8 block 63.4
Cc1cc([N+](=O)[O-])nn1CCCC(=O)Nc1ccc2c(c1)OCO2	USP8 block 44.8
CN1C(=O)COc2ccccc2CCCC[C@@H]2[C@H]1CCCN2C(=O)c1ccnnc1	none
O=C1c2[nH]nc(-c3ccccc3O)c2C(c2ccc(F)cc2)N1Cc1ccco1 (stereo not given)	USP8 block 70.9
O=C(Nc1ccc(F)cc1)Nc1ccc(NC(=O)c2ccccc2O)cc1	USP8 block 52.0
Cc1cc(=O)n2c3c(c4c(cc13)c(CO)cc(=O)n4C)OC2	USP8 block 40.5
COc1ccc(CNC(=O)c2nc(CS(=O)(=O)c3ccccc3)no2)cc1	none
Cc1nc(N2CCC(C(=O)O)CC2)c2oc3ccccc3c2n1	none
Cc1nc(C2CN(Cc3nc4ccccc4n3C)CCO2)cc(=O)[nH]1 (stereo not given)	USP8 block 31.3
COC(=O)COc1ccc(/C=N/NC(=O)c2ccc(CN3CCc4ccccc4C3)cc2)cc1	USP8 block 36.5
O=C(COc1ccc(Cl)cc1)Nc1noc(-c2cccs2)n1	USP8 block 84.9
COc1cccc(CN2CCc3c(nc(C)[nH]c3=O)C2)c1	none
Cc1ccc(-c2c(NC(=O)c3cccs3)n(C)c3ccccc3c2=O)cc1	USP8 block 32
Cc1noc(C)c1C(=O)N1CCCCC1c1cc(C)n2nccc2n1 (stereo not given)	none
COc1ccc(CCNc2cc(C)nc3c4c(C)cc(C)nc4nn23)cc1OC	none
COc1ccc(NC(=O)CSc2nc3ccccc3c3nc(C)nn23)cc1OC	USP8 block 41
Cc1ccc(CN2CC[C@@H]3[C@H]2C(=O)NC[C@H](CCC(=O)NCc2cccnc2)N3C)cc1	none
O=C(CNC1Cc2ccccc2C1)Nc1ccccc1N1CCOCC1	USP8 block 46.1
Cc1cnnn1-c1ccc(C(=O)Nc2ccccc2F)cc1	none
O=C(Cc1ccc(-n2c(=O)c3ccccc3n(CC(=O)Nc3ccc(F)cc3F)c2=O)cc1)NCc1ccco1	none
Cc1cccc(-c2noc(Cn3c(=O)[nH]c4cc5c(cc4c3=O)OCO5)n2)c1	USP8 block 55.0
CCOC(=O)c1noc2nc(C)nc(NCc3ccc(OC)cc3)c12	USP8 block 40.4
Cc1ccc(S(=O)(=O)Nc2ccc3[nH]cc(Cl)c3c2)cc1	USP8 block 41.7
